# Reference: PubChem BioAssay AID1159580 (chemical genetic matrix, 2015)
# Screen size: about 5,500 compounds; about 2,000 (36%) were called active. Not shown: some 18% with an inconclusive outcome. Some of the results follow. Values without a mark were called inactive. Cut-off read from the data, not from the text of the source: active = normalized growth mostly below about 0.91 (no sharp cut-off); inconclusive = no clear call, values can overlap the other calls; inactive = mostly above about 0.92.
# Assay: chemical genetic growth profiling, strain panel (AID 1159580);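 note: tested at 20 µM; growth read once vehicle control cultures reached saturation at 30 °C; 1 = growth at the plate median or of vehicle wells; lower values mean less growth of the strain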
# Settings: growth OD
smiles,measurement,setting,value
CCCCCCCCCCCCC[N+](C)(C)Cc1ccccc1,normalized growth,"S. cerevisiae deletion strains, locus YJR075W, strain HOC1, hits give low values",0.0621 (active)
same,normalized growth,"S. cerevisiae deletion strains, locus YKL009W, strain mrt4, hits give low values",0.102 (active)
same,normalized growth,"S. cerevisiae deletion strains, locus YKL068W, hits give low values",0.0707 (active)
same,normalized growth,"S. cerevisiae deletion strains, locus YKL085W, strain MDH1 (second series), hits give low values",0.0622 (active)
same,normalized growth,"S. cerevisiae deletion strains, locus YKL085W, strain MDH1, hits give low values",0.0622 (active)
same,normalized growth,"S. cerevisiae deletion strains, locus YKL160W, strain elf1, hits give low values",0.0609 (active)
same,normalized growth,"S. cerevisiae deletion strains, locus YKL190W, strain CNB1, hits give low values",0.0462 (active)
same,normalized growth,"S. cerevisiae deletion strains, locus YKR001C, strain vps1, hits give low values",0.0665 (active)
same,normalized growth,"S. cerevisiae deletion strains, locus YKR026C, strain gcn3, hits give low values",0.0645 (active)
same,normalized growth,"S. cerevisiae deletion strains, locus YKR091W, strain srl3, hits give low values",0.0591 (active)
same,normalized growth,"S. cerevisiae deletion strains, locus YLL001W, strain dnm1, hits give low values",0.0643 (active)
same,normalized growth,"S. cerevisiae deletion strains, locus YLL026W, hits give low values",0.0581 (active)
same,normalized growth,"S. cerevisiae deletion strains, locus YLL041C, strain sdh2, hits give low values",0.0534 (active)
same,normalized growth,"S. cerevisiae deletion strains, locus YLR027C, strain aat2, hits give low values",0.0632 (active)
same,normalized growth,"S. cerevisiae deletion strains, locus YLR039C, strain RIC1, hits give low values",0.0768 (active)
same,normalized growth,"S. cerevisiae deletion strains, locus YLR058C, strain SHM2, hits give low values",0.0468 (active)
same,normalized growth,"S. cerevisiae deletion strains, locus YLR102C, strain apc9, hits give low values",0.0591 (active)
same,normalized growth,"S. cerevisiae deletion strains, locus YLR113W, strain HOG1, hits give low values",0.115 (active)
same,normalized growth,"S. cerevisiae deletion strains, locus YLR221C, strain rsa3, hits give low values",0.0601 (active)
same,normalized growth,"S. cerevisiae deletion strains, locus YLR258W, strain gsy2, hits give low values",0.0594 (active)
same,normalized growth,"S. cerevisiae deletion strains, locus YLR262C, strain YPT6 (second series), hits give low values",0.0813 (active)
same,normalized growth,"S. cerevisiae deletion strains, locus YLR262C, strain YPT6, hits give low values",0.0988 (active)
same,normalized growth,"S. cerevisiae deletion strains, locus YLR268W, strain sec22, hits give low values",0.0715 (active)
same,normalized growth,"S. cerevisiae deletion strains, locus YLR320W, strain mms22, hits give low values",0.0747 (active)
same,normalized growth,"S. cerevisiae deletion strains, locus YLR330W, strain CHS5, hits give low values",0.0507 (active)
same,normalized growth,"S. cerevisiae deletion strains, locus YLR342W, strain FKS1 (second series), hits give low values",0.0621 (active)
same,normalized growth,"S. cerevisiae deletion strains, locus YLR342W, strain FKS1, hits give low values",0.0644 (active)
same,normalized growth,"S. cerevisiae deletion strains, locus YLR357W, strain rsc2, hits give low values",0.114 (active)
same,normalized growth,"S. cerevisiae deletion strains, locus YLR370C, strain arc18, hits give low values",0.0615 (active)
same,normalized growth,"S. cerevisiae deletion strains, locus YLR371W, strain rom2, hits give low values",0.0625 (active)
same,normalized growth,"S. cerevisiae deletion strains, locus YLR384C, strain iki3, hits give low values",0.0574 (active)
same,normalized growth,"S. cerevisiae deletion strains, locus YLR418C, strain cdc73, hits give low values",0.0973 (active)
same,normalized growth,"S. cerevisiae deletion strains, locus YML016C, strain PPZ1, hits give low values",0.0455 (active)
same,normalized growth,"S. cerevisiae deletion strains, locus YML032C, strain rad52, hits give low values",0.0731 (active)
same,normalized growth,"S. cerevisiae deletion strains, locus YML120C, strain ndi1, hits give low values",0.0563 (active)
same,normalized growth,"S. cerevisiae deletion strains, locus YML124C, strain tub3, hits give low values",0.0618 (active)
same,normalized growth,"S. cerevisiae deletion strains, locus YMR058W, strain fet3, hits give low values",0.064 (active)
same,normalized growth,"S. cerevisiae deletion strains, locus YMR078C, strain ctf18, hits give low values",0.0768 (active)
same,normalized growth,"S. cerevisiae deletion strains, locus YMR125W, strain sto1, hits give low values",0.0739 (active)
same,normalized growth,"S. cerevisiae deletion strains, locus YMR129W, hits give low values",0.0593 (active)
same,normalized growth,"S. cerevisiae deletion strains, locus YMR205C, strain PFK2, hits give low values",0.0873 (active)
same,normalized growth,"S. cerevisiae deletion strains, locus YMR223W, strain ubp8, hits give low values",0.0651 (active)
same,normalized growth,"S. cerevisiae deletion strains, locus YMR231W, strain pep5, hits give low values",0.0683 (active)
same,normalized growth,"S. cerevisiae deletion strains, locus YMR307W, strain GAS1, hits give low values",0.11 (active)
same,normalized growth,"S. cerevisiae deletion strains, locus YNL067W, strain RPL9B, hits give low values",0.0494 (active)
same,normalized growth,"S. cerevisiae deletion strains, locus YNL071W, strain lat1, hits give low values",0.0572 (active)
same,normalized growth,"S. cerevisiae deletion strains, locus YNL128W, strain TEP1, hits give low values",0.0628 (active)
same,normalized growth,"S. cerevisiae deletion strains, locus YNL153C, strain GIM3, hits give low values",0.0486 (active)
same,normalized growth,"S. cerevisiae deletion strains, locus YNL183C, strain NPR1, hits give low values",-0.00105 (active)
same,normalized growth,"S. cerevisiae deletion strains, locus YNL209W, strain ssb2, hits give low values",0.0596 (active)
same,normalized growth,"S. cerevisiae deletion strains, locus YNL233W, strain BNI4, hits give low values",0.0559 (active)
same,normalized growth,"S. cerevisiae deletion strains, locus YNL248C, strain rpa49, hits give low values",0.0866 (active)
same,normalized growth,"S. cerevisiae deletion strains, locus YNL250W, strain rad50, hits give low values",0.107 (active)
same,normalized growth,"S. cerevisiae deletion strains, locus YNL271C, strain bni1, hits give low values",0.0664 (active)
same,normalized growth,"S. cerevisiae deletion strains, locus YNL298W, strain CLA4, hits give low values",0.0607 (active)
same,normalized growth,"S. cerevisiae deletion strains, locus YNL307C, strain MCK1, hits give low values",0.0673 (active)
same,normalized growth,"S. cerevisiae deletion strains, locus YNL322C, strain KRE1 (second series), hits give low values",0.0716 (active)
same,normalized growth,"S. cerevisiae deletion strains, locus YNR049C, strain mso1, hits give low values",0.0569 (active)
same,normalized growth,"S. cerevisiae deletion strains, locus YNR052C, strain pop2, hits give low values",0.0607 (active)
same,normalized growth,"S. cerevisiae deletion strains, locus YOL006C, strain TOP1, hits give low values",0.101 (active)
same,normalized growth,"S. cerevisiae deletion strains, locus YOL012C, strain htz1",0.22
same,normalized growth,"S. cerevisiae deletion strains, locus YOL147C, strain pex11, hits give low values",0.0664 (active)
same,normalized growth,"S. cerevisiae deletion strains, locus YOR001W, strain rrp6, hits give low values",0.0665 (active)
same,normalized growth,"S. cerevisiae deletion strains, locus YOR061W, strain CKA2, hits give low values",0.0452 (active)
same,normalized growth,"S. cerevisiae deletion strains, locus YOR069W, strain VPS5, hits give low values",0.0467 (active)
same,normalized growth,"S. cerevisiae deletion strains, locus YOR070C, strain gyp1, hits give low values",0.0668 (active)
same,normalized growth,"S. cerevisiae deletion strains, locus YOR080W, strain dia2, hits give low values",0.0657 (active)
same,normalized growth,"S. cerevisiae deletion strains, locus YOR083W, strain WHI5, hits give low values",0.0673 (active)
same,normalized growth,"S. cerevisiae deletion strains, locus YOR106W, strain vam3, hits give low values",0.0651 (active)
same,normalized growth,"S. cerevisiae deletion strains, locus YOR136W, strain idh2, hits give low values",0.0728 (active)
same,normalized growth,"S. cerevisiae deletion strains, locus YOR144C, strain elg1, hits give low values",0.0629 (active)
same,normalized growth,"S. cerevisiae deletion strains, locus YOR184W, strain ser1, hits give low values",0.0779 (active)
same,normalized growth,"S. cerevisiae deletion strains, locus YOR231W, strain MKK1, hits give low values",0.103 (active)
same,normalized growth,"S. cerevisiae deletion strains, locus YOR265W, strain rbl2, hits give low values",0.0552 (active)
same,normalized growth,"S. cerevisiae deletion strains, locus YOR270C, strain vph1, hits give low values",0.0971 (active)
same,normalized growth,"S. cerevisiae deletion strains, locus YOR290C, strain snf2, hits give low values",0.0603 (active)
same,normalized growth,"S. cerevisiae deletion strains, locus YOR316C, strain cot1, hits give low values",0.0576 (active)
same,normalized growth,"S. cerevisiae deletion strains, locus YPL051W, strain arl3, hits give low values",0.0609 (active)
same,normalized growth,"S. cerevisiae deletion strains, locus YPL055C, strain LGE1, hits give low values",0.0695 (active)
same,normalized growth,"S. cerevisiae deletion strains, locus YPL078C, strain atp4, hits give low values",0.0642 (active)
same,normalized growth,"S. cerevisiae deletion strains, locus YPL106C, strain sse1, hits give low values",0.0953 (active)
same,normalized growth,"S. cerevisiae deletion strains, locus YPL240C, strain hsp82, hits give low values",0.0558 (active)
same,normalized growth,"S. cerevisiae deletion strains, locus YPL256C, strain CLN2, hits give low values",0.111 (active)
same,normalized growth,"S. cerevisiae deletion strains, locus YPR119W, strain clb2, hits give low values",0.0637 (active)
same,normalized growth,"S. cerevisiae deletion strains, locus YPR141C, strain kar3, hits give low values",0.0734 (active)
same,normalized growth,"S. cerevisiae deletion strains, locus YPR163C, strain tif3, hits give low values",0.0705 (active)
same,normalized growth,"S. cerevisiae deletion strains, locus YPR167C, strain met16, hits give low values",0.063 (active)
same,normalized growth,"S. cerevisiae deletion strains, strain wtn01, hits give low values",0.067 (active)
same,normalized growth,"S. cerevisiae strains, strain wild type, hits give low values",0.0467 (active)
